High-throughput results deposited in PubChem by several laboratories.
GC-B act – GC-B (human) receptor activation | P20594 | HEK293-GC-B cells, CNP EC30, cGMP TR-FRET; 0% at EC30 CNP, 100% saturating CNP | activation, % at 10 µM | actives 0.11% (n = 370,000) | AID 1920062;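 active = activation at 10 µM reaching about 35% in either raw or pattern-adjusted values, limit read from the data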
HIF act – HIF pathway transcriptional activation | actives 0.32% (n = 300,000) | AID 1910 | U2OS HRE-luciferase reporter, luminescence; normalized: DMSO 0%, desferrioxamine 100% | activation, % at 7.5 µM (by protocol);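 active = mean activation of at least 10% of the iron chelator positive control signal, with at least half of replicates also reaching 10%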
KLK7 zymogen act – activators of human kallikrein-7 zymogen; P49862; purified proKLK7, EDANS-DABCYL substrate fluorescence; 100% is mature enzyme control, 0% vehicle; activation, % at 7 µM; actives 0.9% (n = 370,000); AID 652039;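 active = activation above the mean of all tested compounds plus 3 SD, computed per campaign excluding outliers beyond control limits, cut at about 13% in these data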
Target sequence (P49862 whole entry, looked up): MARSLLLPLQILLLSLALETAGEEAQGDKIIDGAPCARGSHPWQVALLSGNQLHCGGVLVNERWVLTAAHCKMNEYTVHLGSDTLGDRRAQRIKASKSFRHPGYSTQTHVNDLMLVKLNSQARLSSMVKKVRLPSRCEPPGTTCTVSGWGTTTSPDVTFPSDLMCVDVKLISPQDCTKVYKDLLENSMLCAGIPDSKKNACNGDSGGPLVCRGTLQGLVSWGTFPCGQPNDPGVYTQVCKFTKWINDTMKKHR
NPR1 activator – GC-A (human) enzyme activation; P16066; HEK293 GC-A cells, cGMP TR-FRET, EC30 ANP; 0% at EC30 ANP, 100% saturating ANP; activation, % at 10 µM; actives 0.14% (n = 370,000); in the data active = activation above about 40%
proKLK7 act conf – proKLK7 activation, confirmation; purified proKLK7, EDANS-DABCYL substrate fluorescence; scaled: vehicle 0, mature enzyme 100; AID 686949; shares compounds with KLK7 zymogen act; actives 68% (n = 3,200); activation, % at 7 µM;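 active = activation, as change over the incubation, above the mean of all tested compounds plus 3 SD, cut at about 13% in these data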
EDANS-DABCYL int – counter-screen for kallikrein-7 activators: EDANS-DABCYL optical interference; activation, % at 7 µM; shares compounds with KLK7 zymogen act; actives 80% (n = 3,200); EDANS-DABCYL substrate fluorescence interference, no enzyme, 4 h; solvent 0%, active enzyme control 100%;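 active = activation above the all-compound mean plus 3 SD, ignoring values outside control-based bounds, cut at about 4.8% in these data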;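 note: value is the 4 h activation minus the activation read at time zero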
Numbers without * were called inactive; . = not tested or not shown. Hits are enriched below; roughly 1.3% of the tested compounds scored in any of these assays.

SMILES | GC-B act | HIF act | KLK7 zymogen act | NPR1 activator | proKLK7 act conf | EDANS-DABCYL int
CC(OC(=O)c1ccccc1NCCO)C(=O)NCC(=O)Nc1ccc(F)c(F)c1F (stereo not given) | -1 | 0 | 25* | -1 | 83* | 74*
C[C@H](O)[C@@H]1C(=O)N2CCc3c([nH]c4c(-c5ccccc5)cccc34)[C@@H]2C[C@@H]1N(C)C(=O)NC1CCCCC1 | -6 | . | -8 | -7 | . | .
Cc1ccc(C)c(NC(=O)C2CCCN2S(=O)(=O)c2cccnc2)c1 (stereo not given) | 6 | . | 0 | -2 | . | .
CC[C@]12c3[nH]c4cc(-c5ccco5)ccc4c3CCN1C(=O)[C@@H](CC(=O)NCCCn1ccnc1)C[C@@H]2C(=O)N1CCN(C(=O)C2CC2)CC1 | 5 | . | 69* | 3 | 54* | 53*
CS(=O)(=O)NN1C(=O)c2ccccc2NC1c1cccc(O)c1 (stereo not given) | 2 | 0 | 63* | 0 | 17* | 19*
COC(=O)C1CN(Cc2cn(Cc3ccc(Cl)cc3)nn2)CCS(=O)(=O)N1Cc1ccc(C)cc1 (stereo not given) | -8 | . | 1 | -4 | . | .
COc1ccc(-c2cc(C(=O)N/N=C/c3cccnc3)c3cc(C)cc(C)c3n2)cc1 | 0 | 2 | 112* | 2 | -313 | -285
COc1ccc(/C=C(\NC(=O)c2ccccc2)C(=O)N/N=C/c2sccc2C)cc1 | 1 | 0 | -4 | -10 | . | .
COC(=O)C1CCN(C(=O)C2CC(=O)N(c3ccc(OC)cc3)C2c2ccc(OC)cc2)CC1 (stereo not given) | -9 | . | 0 | -2 | . | .
CCCc1cc(=O)oc2c3c(cc(OCC(=O)N[C@@H](C)C(=O)O)c12)OC(C)(C)CC3 | 5 | -22 | 49* | 2 | 70* | 78*
Cc1ccc(N2C=Nc3ccc(C)c4nc(C)cc2c34)cc1 | -6 | 0 | 49* | 8 | -20 | -21
CC(=O)Nc1ccc2c3c(cccc13)C(=O)N(c1ccccc1)C2=O | 4 | -1 | 59* | 11 | 65* | 71*
C=CCN(CC#Cc1ccc(C(F)(F)F)cc1)CC=C | -2 | . | 0 | 8 | . | .
Oc1ccc2ccccc2c1N=Nc1ccccc1F | -5 | 1 | -1 | -6 | . | .
CS(=O)(=O)NN1C(=O)c2ccccc2NC1c1ccccc1 (stereo not given) | 4 | 0 | 79* | -1 | 10 | 15*
N#C/C(=C\c1ccncc1)c1nc2c(s1)CCCC2 | 2 | 0 | 38* | -2 | 22* | 22*
COC(=O)[C@]12C[C@H](CC(=O)NCc3ccccc3)C(=O)N(Cc3ccco3)C1=C[C@H](C(C)C)O[C@@H]2C1CC1 | -6 | . | 0 | -5 | . | .
CC(=O)Nc1ccc(S(=O)(=O)Nc2nc3ccccc3nc2-n2ccc(=NC(=O)c3ccc(F)cc3)cc2)cc1 | 1 | 0 | 81* | 8 | 96* | 87*
C#CCOc1ccc(C2C3=C(COC3=O)Nc3cc4c(cc32)OCO4)cc1OC (stereo not given) | -3 | -1 | 69* | 4 | -11 | -23
O=C(CSc1nc2ccccc2n1Cc1ccccc1)NN=C/C=C/c1ccccc1 | -4 | . | -1 | -7 | . | .
CS(=O)(=O)Nc1ccc(-c2cn3cccnc3n2)cc1 | 0 | 0 | 123* | 0 | 39* | 39*
Cc1cccc(CNC(=S)OCCN2CCCC23CCC(c2ccccc2)CC3)c1 (stereo not given) | -14 | . | . | -18 | . | .
O=C(CN1CCN(C2CCCCC2)CC1)c1ccc2cc[nH]c2c1 | 2 | 0 | 22* | -1 | 20* | 20*
Cc1cc(C)c2c(N)c(C(=O)NN3CC(=O)N(c4ccccc4F)CC3=O)sc2n1 | 2 | 0 | 112* | 3 | 40* | 42*
O=C(CNC(=O)OCc1ccccc1)Oc1ccc2ccc(=O)oc2c1 | -1 | 1 | 56* | 8 | 183* | 261*
Cc1ccccc1CNC(=S)OC1CCC12CCC(c1ccccc1)CC2 (stereo not given) | -2 | . | 0 | 1 | . | .
COCCN1C=C(C(=O)OC)C(c2cc(Br)c(OC)c(OC)c2)C(C(=O)OC)=C1 | -16 | 0 | 12 | -1 | . | .
